HCMV inh: human cytomegalovirus inhibition | HFF cells, HCMV-luciferase reporter, 72 h; active compounds read low | activity change, negative = inhibition, % at 57.5 µM | 410,000 tested, 4.5% active | AID 1259415; in the data active means activity change below about -60%; inconclusive means no clear call, values can overlap the other calls; inactive means above about -39%; further: on the % scale 0 is the no-effect control and ±100 the full control effect
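Cell-based, HFFs, 1000 cells/well, 16 h 37C; cpds in DMSO + HCMV-luc, MOI 1 PFU/cell; 72 h 37C; OneGlo luminescence after 5 min RT; norm. to buffer vs Salinomycin 10uM.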
HCV inh: blocks hepatitis C virus | Huh7.5.1 HCVcc-Cre infection, luciferase reporter, 44 h | Potency, µM (series often up to 41.8 µM), inactives show top-dose activity change, negative = inhibition, hits mostly inhibitors | 340,000 tested, 3.4% active | AID 651820; further: potency means the concentration at half of the fitted maximal effect; on the % scale 0 is the no-effect control and ±100 the full control effect
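HCVcc-Cre virus at an moi near 0.5 was added right after compound to cells cultured 4 h from seeding (1,000 cells/well). Luciferase activity was determined 44 h later, 15 min after substrate addition at RT.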
Sm TGR block: S. mansoni TGR enzyme inhibition | Q962Y6 | Potency, µM (series often up to 114 µM), for the others: at the top dose activity change, negative = inhibition, usual class: inhibitors | purified TGR, DTNB reduction, TNB absorbance 405 nm | 360,000 tested, 3% active; further: potency means the concentration at half of the fitted maximal effect; on the % scale 0 is the no-effect control and ±100 the full control effect; nearly all actives have a fitted effect of over 60% in size
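First, TGR (20 nM dispensed) and NADPH were mixed with compound. Second, a 15 min room-temperature incubation followed. Third, further NADPH and then DTNB were added to start the reaction. Finally, TNB absorbance was monitored kinetically.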
Pf growth 96h: P. falciparum growth inhibition at 96 hours | 320,000 tested, 6.9% active | P. falciparum luciferase reporter growth, 96 h | AID 504834 | Potency, µM (doses to about 28.7 µM), inactives show at the highest dose activity change, negative = inhibition, hits mostly inhibitors; further: potency means the concentration at half of the fitted maximal effect; on the % scale 0 is the no-effect control and ±100 the full control effect
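Luminescence readout: decreased luciferase signal marks inhibited growth of reporter-expressing P. falciparum in infected red cells (2% hematocrit, 0.05% parasitemia final), exposed to compound two generations (96 h, 37 C, 5% CO2).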
Pf growth 48h: inhibits P. falciparum growth in the first generation, 48 h; P. falciparum luciferase growth in erythrocytes, 48 h; Potency, µM (titrated, usually from 28.7 µM), for inactives: top-dose activity change, negative = inhibition, hits mostly inhibitors; 310,000 tested, 5.9% active; further: potency means the concentration at half of the fitted maximal effect; on the % scale 0 is the no-effect control and ±100 the full control effect
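First compound was added to culture medium, then infected red cells at 0.1% parasitemia and 2% hematocrit (final). After incubation at 37 C under 5% CO2, luciferase detection reagent was dispensed and light output recorded.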
SARS PLP yeast: SARS-CoV PLP inhibition in yeast; AID 485353; 330,000 tested, 0.19% active; S. cerevisiae expressing SARS-CoV PLpro, growth rescue; Potency, µM (series often up to 32.9 µM), without a hit: at the top dose activity, positive = growth rescue, usual class: activators; calls by dose curve; further: potency means the concentration at half of the fitted maximal effect; 0% is about no effect; nearly all actives have a fitted effect of over 55% in size
Starred values were filed as active, the others as inactive; ? = inconclusive; . = not tested or not shown; [ ] = dose if it differs, or a comment. Rows were chosen to be rich in hits. Some 15% of all compounds tested hit in one or more screens of this group. Unless noted, the call rests on the fitted dose curve; in most records, active means well fitted curve in the direction sought with a large enough effect; inconclusive means small, poorly fitted or top-dose-only effect, or another doubt; inactive means no such curve, though single readings can be large; an effect the other way counts as inactive or inconclusive.

SMILES	HCMV inh	HCV inh	Sm TGR block	Pf growth 96h	Pf growth 48h	SARS PLP yeast
Cc1cc(C(=O)NC2CCCN(Cc3ccc(Cl)cc3)C2)c(C)o1 (stereo unspecified)	39.2	-5.6%	-36.7%	?	10.4µM*	-5.5%
O=C(/C=C/[C@H]1O[C@@H](n2ccc(=O)[nH]c2=O)[C@H](O)[C@@H]1O)NCCN1CCOCC1	23.9	.	.	.	.	.
Cc1ccc(Cl)cc1NC(=O)Cn1c(=O)cc(C)c2c(C)nn(C)c21	-5.5	.	0.9%	.	.	.
CN1CCN(c2ccc(NC(=O)Oc3ccccc3)cc2)CC1	-13.2	18.3%	-2.7%	?	.	-2.8%
Cc1ccccc1C(=O)NC1CCN(Cc2nnnn2C(C)(C)C)CC1	?	12.8%	5.7%	46.2%	5.6%	1.1%
O=C(NCc1ccco1)c1ccc(Oc2ccccc2)cc1	82.2	?	?	7.38µM*	.	-17.5%
N#C/C(=C/N1CCOCC1)c1ccccc1	14.2	3.16µM*	16.1%	6.9%	50.3%	-2.4%
CCNC(=O)c1sc2cc(C)ccc2c1Cl	24.3	?	-0.3%	13.1µM*	37.2%	1.4%
Cc1onc(-c2c(Cl)cccc2Cl)c1C(=O)Nc1nc(C(C)(C)C)cs1	8.0	?	3.8%	10.4µM*	?	-2.3%
CC(C)OCCCNC(=O)c1c(N)n(Cc2cccs2)c2nc3ccccc3nc12	-74.2*	10µM*	0.0%	11.7µM*	9.28µM*	-2.0%
C=CCOc1ccc(C2c3c(oc4ccccc4c3=O)C(=O)N2CCCN2CCOCC2)cc1 (stereo unspecified)	-21.4	-6.2%	?	?	?	-2.8%
Cc1cc(C(=O)Nn2c(-c3ccc(Br)cc3)nc3ccccc3c2=O)ccc1[N+](=O)[O-]	-75.3*	-9.4%	-7.6%	7.6%	-5.9%	-24.6%
Cc1nc(SCC(=O)NNC(=O)c2cccs2)[nH]c(=O)c1C	-30.3	6.7%	-0.9%	?	57.2%	-2.1%
CCc1c(C)c(C#N)c2[nH]c3ccccc3n2c1=S	-101.5*	?	0.562µM*	?	-5.6%	-6.4%
COc1ccc(-c2nnc(SCC(=O)N3CCCc4ccccc43)o2)cc1OC	1.5	10.5%	-14.0%	11.7µM*	-8.1%	-3.5%
O=c1ccn([C@@H]2O[C@H](COS(=O)(=O)O)[C@@H](O)[C@H]2O)c(=O)[nH]1	-61.8*	-9.4%	.	.	.	3.2%
Cc1ccc(CN2C(=O)c3ccccc3S(=O)(=O)c3ccc(C(=O)OCC4CCCO4)cc32)cc1 (stereo unspecified)	9.4	.	7.3%	.	.	.
COc1cccc(OC)c1C(=O)Nc1cc2c(cc1N1CCOCC1)n(C)c(=O)n2C	12.7	3.6%	-11.2%	?	8.28µM*	-4.1%
Oc1ccc2ccccc2c1CN1CC2CCC(CC2)C1	8.6	6.3%	.	.	.	.
CCOc1cc(C(=O)Nc2cc3c(cc2N2CCCC2)n(C)c(=O)c(=O)n3C)cc(OCC)c1OCC	3.3	.	50.1µM*	.	.	.
Oc1c(Br)c(Br)c(Br)c(Br)c1Br	.	-94.3%	3.55µM*	29.3%	3.6%	0.7%
Cc1cc2cc(C)c3nnc(SCC(=O)N4CCN(C(=O)c5ccco5)CC4)n3c2cc1C	-73.2*	7.0%	.	.	.	.
Cc1ccc(S(=O)(=O)N[C@@H](Cc2ccccc2)C(=O)N2CCC(C(=O)N[C@@H](CC(C)C)C(=O)O)CC2)cc1	-25.8	15.5%	11.7%	16.1%	13.0%	0.5%
COc1cnc(-c2ccccc2)nc1Oc1cccc(C)c1	31.8	-27.2%	7.4%	-0.6%	6.1%	-0.4%
CC(C)Oc1ccc(/C(O)=C2/C(=O)C(=O)N(CCN3CCNCC3)C2c2cccc([N+](=O)[O-])c2)cc1 (stereo unspecified)	41.3	2.4%	?	131.5%	9.3%	-0.7%
COc1cc(OC)cc(C(=O)NN(CCC#N)C2=NS(=O)(=O)c3ccccc32)c1	9.1	-20.2%	-2.4%	7.7%	13.6%	-0.8%
